In ChEMBL document CHEMBL4513146, “CO-ADD screening of Karazin Kharkiv National University (Ukraine) compounds”:
Results with a measured potency or affinity are listed apart.

What was measured:
Klebsiella pneumoniae = conditions: Concentration 32 ug.mL-1;; ASSAY_TEST Inhibition of Bacterial Growth; detection method Absorption (OD600); MEDIA CAMHB; plate type 384well; NBS; CORNING #3640; time 18 hr
Candida albicans = conditions: Concentration 32 ug.mL-1; ASSAY_TEST Inhibition of Fungal Growth; detection method Absorption (OD530)
Cryptococcus neoformans = conditions: Concentration 32 ug.mL-1; ASSAY_TEST Inhibition of Fungal Growth; detection method Resazurin; Absorption (OD600-OD570); plate type 384well; NBS; CORNING #3640

Compound | Inhibition (Klebsiella pneumoniae) [%] | Inhibition (Candida albicans) [%] | Inhibition (Cryptococcus neoformans) [%]
COc1ccc(N(Cc2cccc(C)c2)S(=O)(=O)c2ccc3nncn3c2)cc1 | -1.75 | 4.35 | -8.71
Cc1ccccc1CSc1nnc2c(=O)n(-c3ccc(F)c(F)c3)ccn12 | 9.65 | 4.14 | -9.1
COc1ccccc1-n1ccn2c(SCc3cccc(Cl)c3)nnc2c1=O | 1.3 | 1.65 | -7.59
O=c1n(Cc2cccc(Br)c2)nc2ccc(-c3ccccc3)nn12 | 10.27 | 5.28 | -13.38
COc1cccc(Oc2nccn3c(=O)n(CC(=O)Nc4ccc5c(c4)OCO5)nc23)c1 | 7.21 | 1.19 | -8.5
O=c1c2nnc(-c3cccc([N+](=O)[O-])c3)n2ccn1-c1ccc(F)cc1 | 11.79 | 5.6 | -10.38
CCOc1ccc(-n2ccn3c(SCC#N)nnc3c2=O)cc1 | 5.38 | 1.02 | -3.42
COc1cccc(CN(c2ccc(C)c(F)c2)S(=O)(=O)c2ccc3nncn3c2)c1 | 1.02 | -0.35 | -8.8
COc1cccc(Cn2nc3c(=O)n(-c4cccc(Cl)c4C)ccn3c2=O)c1 | -11.12 | 6.64 | -14.85
Cc1cccc(C)c1NC(=O)Cn1c(=O)c2nnc(C(C)C)n2c2ccccc21 | 1.46 | 4.52 | -19.69
CCOc1ccc(-n2ccn3c(SC(CC)C(=O)Nc4ccc(C(C)C)cc4)nnc3c2=O)cc1 (stereo not drawn) | 9.42 | 6.16 | -12.9
